Source: PubChem BioAssay AID2177 (The Scripps Research Institute Molecular Screening Center, 2009)
The whole screen tested about 320,000 compounds, of which about 1,200 (0.38%) were called active. Shown is part of a subset that was picked to be rich in actives. Values without a mark were called inactive.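 Rule for the calls: active = inhibition above the screen-wide mean plus 3 SD, limit set per campaign (cut at about 26% in these data); inactive = the rest.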

Biological target: Acyl-protein thioesterase 2 (Homo sapiens) (UniProt O95372)
Sequence (O95372 whole entry, looked up): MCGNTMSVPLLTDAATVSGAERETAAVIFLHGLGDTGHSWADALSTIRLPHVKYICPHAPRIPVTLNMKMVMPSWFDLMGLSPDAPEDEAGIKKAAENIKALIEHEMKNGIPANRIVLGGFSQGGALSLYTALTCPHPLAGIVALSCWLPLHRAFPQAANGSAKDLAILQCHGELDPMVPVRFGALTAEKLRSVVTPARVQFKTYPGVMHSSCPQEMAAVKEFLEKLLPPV
Assay: inhibition of human lysophospholipase 2 – biochemical, fluorescence polarization, FP-Rh probe ABPP, counter-screen for PME1 inhibitor project, primary screen (AID 2177);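 note: 0% = LYPLA2 with DMSO and 100% = wells lacking LYPLA2 enzyme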
Conditions: recombinant LYPLA2, FP-Rh probe fluorescence polarization; at 5.9 µM; hits give high values

| SMILES | inhibition |
| --- | --- |
| COc1ccccc1C(=O)NC(CCSC)C(=O)N1CCN(C(C)=O)CC1 (centres undefined) | -2.46% |
| CC1CC(NC(=O)/C(C#N)=C/c2ccc[nH]2)CC(C)(C)C1 (centres undefined) | 0.74% |
| O=C(Nc1ccc([N+](=O)[O-])cc1)OCCc1ccccn1 | 1.34% |
| N#Cc1ccc(OCc2nnc(-c3ccc([N+](=O)[O-])cc3)o2)cc1 | 32.3% (active) |
| CC(=O)c1cc2c(cc1N)OCO2 | -2.04% |
| O=C(c1cc(-c2ccc(Cl)cc2)on1)N1CCN(c2ccccc2)CC1 | 31.3% (active) |
| COc1cc(S(=O)(=O)N(Cc2cccs2)C2CC2)ccc1-n1cnnn1 | 3.27% |
| N#Cc1c(/N=C/N2CCCC2)oc(-c2ccccc2)c1-c1ccccc1 | 4.8% |
| O=S(=O)(Nc1ccc2[nH]ncc2c1)c1ccccc1Cl | -3.28% |
| COc1cccc(N(C(=O)c2ccn[nH]2)C2(C(=O)Nc3c(C)cccc3C)CCCCC2)c1 | -1.38% |
| CCC1CCCCN1C(=O)CSc1nc2c(c(=O)n(C)c(=O)n2C)n1C (centres undefined) | 1.22% |
| Cn1nc(C(F)(F)F)c(C(=O)Nc2cccc(C(F)(F)F)c2)c1SCc1ccc(Cl)cc1 | -39.3% |
| O=c1c(-c2ccc3c(c2)OCCO3)c(C(F)(F)F)oc2cc(O)cc(O)c12 | 3.69% |
| NS(=O)(=O)c1ccc(N=Nc2c(O)[nH]c3ccc(Br)cc23)cc1 | 1.06% |
| CCCCCC1CCC(c2nnc(SCC(C)=O)o2)CC1 (centres undefined) | 34.9% (active) |
| CCOC(=O)N1CCN(C(=O)Cc2ccc(-n3c(=S)[nH]c4ccccc4c3=O)cc2)CC1 | 3.58% |
| CN(CCC(=O)Nc1cc(S(=O)(=O)N(C)C)ccc1Cl)CC(=O)Nc1ccc(F)cc1 | -4.23% |
| CN1CCN(c2ccc(S(=O)(=O)N3CCOCC3)cc2NC(=O)CCc2ccccc2)CC1 | 6.09% |
| COc1ccc(NC(=O)c2ccccc2[N+](=O)[O-])cc1OC | -0.83% |
| O=C(Oc1ccc(Br)cc1)c1cccnc1 | 1.78% |
| Cc1ccc(/C=N/NC(=O)COc2ccccc2-c2ccccc2)cc1 | 2.18% |
| CC(C)NC(=O)CSc1nnc(COc2ccccc2Cl)o1 | 1.63% |
| O=C(c1ccc(F)c(S(=O)(=O)N2CCOCC2)c1)N(CCc1ccccc1)Cc1ccccc1 | 5.14% |
| CCN1C(=O)[C@H]2[C@@H](c3ccc(-c4ccc(OC)cc4)cc3)N[C@@](Cc3ccccc3)(C(=O)OC)[C@H]2C1=O | 6.99% |

| SMILES | inhibition |
| --- | --- |
| COc1ccc(-c2nnc(SC(C)C(=O)NC3CC3)o2)cc1 (centres undefined) | 1.72% |
| O=C(c1ccc2c(c1)N(Cc1ccc(F)cc1)C(=O)c1ccccc1S2(=O)=O)N1CCN(c2ccccn2)CC1 | 1.84% |
| Cn1c(=O)cc(OCCCC(=O)N2CCN(Cc3ccc4c(c3)OCO4)CC2)c2ccccc21 | 9.58% |
| CN=C1S/C(=C\c2c(OC)cc(OC)cc2OC)C(=O)N1C | -0.06% |
| COC(=O)c1c(NC(=O)COc2ccc(Cl)cc2Cl)sc2c1CC(C)(C)NC2(C)C | 1.16% |
| CCc1nnc(NC(=O)CSc2nnnn2-c2cccc(C(C)=O)c2)s1 | 0.16% |
| CC(=O)NC12CC3CC(C1)CC(C(=O)N1CCN(C(=O)c4ccco4)CC1)(C3)C2 | 6.61% |
| COc1ccccc1NC(=O)CSc1nnc(CNC(=O)c2ccccc2F)o1 | -2.81% |
| O=C(CCl)NNc1cccc(Cl)n1 | -5.01% |
| Cc1scc(C(=O)NNC(=S)NCC(C)C)c1C | 8.57% |
| O=C(CC1SC(N2CCCC2)=NC1=O)Nc1ccc(C(=O)NCCc2ccc(F)cc2)cc1 (centres undefined) | 34.5% (active) |
| CN(C)CCCn1c(SCc2ccc(Cl)cc2)nnc1-c1ccncc1 | 2.66% |
| CC(=O)c1ccc(N2CCN(C(=O)C3CCN(S(=O)(=O)c4ccc5c(c4)CC(C)N5C(=O)C4CC4)CC3)CC2)cc1 (centres undefined) | 75% (active) |
| COc1cccc(OC)c1C(=O)NC(=S)Nc1ccc(N2CCOCC2)c(Cl)c1 | -0.51% |
| Cc1nc([N+](=O)[O-])cn1CC(=O)Nc1ccc(Cl)cc1 | 35.7% (active) |
| N#Cc1cc([N+](=O)[O-])ccc1Oc1cccc(/C=N/NC(=O)c2ccc(Cl)cc2)c1 | 36.9% (active) |
| Cc1nn(-c2ccccc2)c2c1c(C)c(CCC(=O)NCC1CCCO1)c(=O)n2C (centres undefined) | 0.8% |
| COc1ccc(CN(C)C(=O)Cc2ccsc2)c(OC)c1OC | 4.71% |
| O=[N+]([O-])c1ccc(N2CCN(CC(O)COc3ccccc3)CC2)cc1 (centres undefined) | 29.5% (active) |
| CCOc1cc(S(=O)(=O)NCc2ccc3c(c2)OCO3)ccc1F | 7.67% |
| O=P(O)(CP(=O)(c1ccccc1)c1ccccc1)c1ccccc1O | -2.71% |
| O=[N+]([O-])c1ccc(F)cc1Oc1nc(-c2cccnc2)nc2ccccc12 | -3.66% |
| O=C(COc1ccc(NC(=O)c2ccccc2[N+](=O)[O-])cc1)c1ccc(F)cc1 | 43.8% (active) |
| O=C(CCCN1C(=O)c2cccc3cccc(c23)C1=O)N1CCN(Cc2ccc3c(c2)OCO3)CC1 | 64.2% (active) |

| SMILES | inhibition |
| --- | --- |
| Cc1[nH]c2ccccc2c1C(=O)C(C)Sc1nnc(C2CC2)o1 (centres undefined) | 1.82% |
| COc1ccc(NC(=O)COC(=O)c2ccc(NS(=O)(=O)/C=C/c3ccccc3)cc2)cc1 | -12% |
| C[N+]1(CC(O)COc2ccccc2)CCN(C(=O)c2ccc([N+](=O)[O-])cc2)CC1 (centres undefined) | -1.46% |
| Cc1csc2nc(COC(=O)c3cccc(N(C)C)c3)cc(=O)n12 | 6.85% |
| Cc1nn2c(=O)cc(COC(=O)c3ccc(NC(=O)C(C)(C)C)cc3)nc2s1 | 31.4% (active) |
| CC[N+](C)(CC)CCC[n+]1c(-c2ccccc2)c2cc(N)ccc2c2ccc(N)cc21 | 72.4% (active) |
| c1ccc(-c2ccnc3nc(-n4cccc4)nn23)cc1 | 5.32% |
| CN(CCc1ccccn1)C(=O)c1ccc(OC2CCN(CCc3ccccc3)CC2)cc1 | 33.7% (active) |
| COc1ccc([C@H]2CC(=O)C=C(c3ccc(C)cc3)C2)cc1 | 15.7% |
| O=C(CCCN1C(=O)C2C3C=CC(C3)C2C1=O)N1CCN(c2ccccc2)CC1 (centres undefined) | -3.87% |
| O=C(O)c1ccc(/C=N/NC(=S)NCc2ccccc2)cc1 | -7.47% |
| COc1ccc(C(C#N)Nc2ccccc2C)cc1 (centres undefined) | 2.16% |
| O=C1Cc2ccccc2Sc2ccc(Cl)cc21 | -9.53% |
| COc1ccc(-c2cc(C(=O)N3CCN(c4ccc(F)cc4)CC3)no2)cc1 | 8.33% |
| C[C@H](OC(=O)n1ccnc1)[C@@H]1O[C@@]2(C)CCC[C@@H]1O2 | 3.91% |
| COCCOC(=O)c1sc(=S)n(CCOC)c1N | 34.7% (active) |
| COc1cc(C(=O)NCc2ccc3c(c2)cc(C)n3C)cc(OC)c1OC | 6.1% |
| Nc1nnc(SCC(=O)NC2CCCc3ccccc32)s1 (centres undefined) | -1.96% |
| CCCCCc1c(C)nc(N2CCN(Cc3ccc4c(c3)OCO4)CC2)[nH]c1=O | -5.68% |
| O=C(Nc1ccc(N2CCN(C(=O)c3ccccc3)CC2)c(Cl)c1)c1cccnc1 | 27.9% (active) |
| O=C(Nc1ccccc1F)c1ccc(Cn2cc(Br)cn2)cc1 | -5.94% |
| Cc1cc(C)c(S(=O)(=O)N2CCC(C(=O)OCc3c(C)noc3C)CC2)c(C)c1 | 5.23% |
| CCCCCCOc1ccc(OC(=O)c2cccnc2)cc1 | 49.8% (active) |
| COc1ccccc1N1CC(C(=O)NCCN2C(=O)S/C(=C\c3cccnc3)C2=O)CC1=O (centres undefined) | 1.85% |

| SMILES | inhibition |
| --- | --- |
| COc1cnn(-c2ccc([N+](=O)[O-])cc2)c(=O)c1Cl | 6.75% |
| Clc1ccc(C2=CSC3=Nc4cccc5cccc(c45)N23)cc1 | 0.51% |
| COc1ccc(S(=O)(=O)N2CCOCC2)cc1NC(=O)Cc1c(F)cccc1Cl | -4.41% |
| CCOC(=O)c1c(-c2ccccc2)oc2ccc(OCC(=O)NN)cc12 | -13% |
| Cc1cccc(OCC(O)CN2CCN(CCN3C(=O)c4cccc5cccc(c45)C3=O)CC2)c1C (centres undefined) | 31.6% (active) |
| CCOC(=O)c1cc2cc(-c3c(C(=O)OCC)oc4cc(O)cc(O)c4c3=O)ccc2o1 | 33.9% (active) |
| O=C(O)CC(Cc1ccccc1)C(=O)Nc1ccc([N+](=O)[O-])cc1 (centres undefined) | -0.26% |
| O=C(CSCc1ccc([N+](=O)[O-])cc1)Nc1cccc(C(=O)Nc2ccccc2C(=O)O)c1 | -6.72% |
| CCOc1ccc(C(=O)NC(=S)Nc2ccc(NC(=O)C(C)C)cc2)cc1[N+](=O)[O-] | 19.4% |
| COc1ccc(-c2nc(CS(=O)CC(=O)NCc3ccccc3)c(C)o2)cc1OC (centres undefined) | 0.93% |
| CCN(CC)CCNC(=O)Cn1cnc2sc(C)c(S(=O)(=O)N3CCOCC3)c2c1=O | -2.7% |
| OC(COc1ccc2c(c1)CCC2)CN1CCN(c2cccc(Cl)c2)CC1 (centres undefined) | 20.1% |
| COC(=O)c1sc(=S)n(-c2ccc(Cl)cc2)c1C | 1.95% |
| O=C1/C(=C\c2ccccc2Cl)SC(=S)N1CCC(=O)N1CCCc2ccccc21 | -1.32% |
| COc1ccc(-c2nc(CS(=O)CC(=O)NCc3ccccn3)c(C)o2)cc1 (centres undefined) | 27.8% (active) |
| CCOC(=O)CSc1nnc(-c2ccc([N+](=O)[O-])cc2)o1 | -0.42% |
| CCCC(=O)N(CCc1ccccc1)Cc1nc2ccccc2c(=O)[nH]1 | -5.43% |
| CCN(CC)CCCNC(=O)Cn1cnc2sc(C)c(S(=O)(=O)N3CCN(c4ncccn4)CC3)c2c1=O | 4.51% |
| COC(=O)c1ccc(S(=O)(=O)N(CCO)Cc2ccccc2)n1C | 7.11% |
| CCc1ccc(NC(=O)c2ccc(Cn3cc([N+](=O)[O-])cn3)cc2)cc1 | 32% (active) |
| O=S(=O)(Nc1ccc(Cl)cn1)c1cnc(Cl)c(Br)c1 | 2.67% |
| COc1ccc(CC(=O)Nc2nc(-c3ccc(F)c(F)c3)cs2)cc1OC | -13.7% |
